tested on: VDR homodimer (NR concentration 270 nM); assay: PBM binding z-score (relative to random genomic background probes); higher = stronger binding; sequences stand for … in GC…GCGATTGACAGCGTAGAATGAAGG
In short: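 Custom Agilent 4×180K protein-binding microarrays carried double-stranded probes. Their 34-nt variable regions held direct-repeat seeds, single-nucleotide variants, half-site ablations and random human genomic background sequences. Arrays were incubated 1 h with ligand-free nuclear receptor dimers in PBS pH 7.4, 2% milk, 0.02% Triton X-100, 1 mM DTT, 0.2 mg/mL BSA and 0.4 mg/ml salmon testes DNA. Antibodies against each partner (one per run) detected binding, and scanned fluorescence was regression-normalized. Binding z-scores use random background probes as reference.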

Sequence | PBM binding z-score
TATACAGGGTCAAAAGCCAGAGTACGAATGTCGA | 2.71
CCTCGGAGGACAACAGGAGGTCAGAGCCGCCAGA | 0.836
CCGACTGGGGCAAAGGTTACCTTACTCAGTACGA | -0.495
CGAACGAGAGCATGAGTTGATAGCAAATGCCGAT | 0.244
CCAGACAGGTGAAAGATAACTCAGTCTGGTACGC | 0.339
CCTATTAGTTGACCATAAGGGCAATCGAAGCTCG | 1.13
CCTTACGGATCAAGGTTATAGCACGGGTGGTACG | 0.886
TAGCCTAGGTCATCGGCCAGTATACCACGCGAAC | 0.802
CAAACTTGGTCAAGAGGTCAAAGTCCGCTTCCCG | 3.57
CGTCAATGTTCAAGGTAACGTAACAGAAAGCAGC | 0.0285
GCTAGCAGGCCATTTGGGTCAATCAATGACGGGC | -0.0302
CAAACTAGGTCAAGAGGTCATAGTCCGCTTCCCG | 3.82
GGAACGAGGGCAAGGTGATAGCAGAGTTTGATGG | 2.05
CCTCGGAGTACAACAGGAGGTCAGAGCTGCCAGA | 1.47
TAGCCTAGGTCATGCGGGCCAGTAGAGTGTCGGC | 0.486
TCATATAGGTAAATGCTAGATGAAAGTCCGATCT | 0.317
TCTTGTAGATCAATAGAGGTTAAGAACGTGCGCT | 0.37
TAGCCTAGGTCATGGGCCAGTCTACCACGCGAAC | 0.0195

From the supplement of paper PMC6555819
